# High-throughput results from PubChem.
# This excerpt belongs to a sample that is enriched for hits.
# Pf Dd2 growth: inhibitors of Plasmodium falciparum Dd2 growth. P. falciparum Dd2 growth, SYBR Green, 72 h. AID 1347417. Potency, µM (top dose mostly 28.9 µM), inactives show at the top dose activity, negative = inhibition, actives largely listed as inhibitors. 120,000 tested, 4.3% active; active means well fitted inhibition curve with a large enough effect;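 further: plate controls were DMSO vehicle for no effect and reference drug for full effect; nearly all actives have a fitted effect of over 65% in size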
#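 Infected erythrocytes (Dd2, 0.3% parasitemia, 2.5% hematocrit final) are added to compound in RPMI-1640/Albumax II medium, grown 72 h at 37C in low oxygen, then lysed with saponin/Triton-X containing SYBR Green and read by fluorescence.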
# * = called active by the depositor; i = inactive; [ ] = another dose, or the depositor's remark. Potency means the concentration at half of the fitted maximal effect.
SMILES,Pf Dd2 growth
CN(CC(=O)N1CCC(CCOc2ccc(F)cc2)C1)S(=O)(=O)c1cccs1 (configuration not stated),-14.6%
O=C(NCCC1CCN(C(=O)Nc2cc(F)ccc2F)CC1)c1ccc2nc[nH]c2c1,i
COc1cccc(CNC(=O)[C@@H]2C[C@@H](O)CN2C2CCN(C(=O)c3ccc(OC)cc3C)CC2)c1,-10.6%
Cc1cn2nc(C(=O)Nc3ccccc3C)cc2c(N(C)Cc2ccccc2)n1,-13.5%
O=C(NCc1ccccc1)c1cc2c(s1)CCN(C(=O)c1ccccc1)C2,-0.2%
O=C(CCC1CCCC1)N1CCC2(CC1)CC(N(Cc1ccccc1)C1CC1)CCO2 (configuration not stated),12.6µM*
CCC(=O)N(C1CCOCC1)C1CCN(S(=O)(=O)c2ccc(Cl)cc2C)CC1,-0.8%
COc1ccc(-n2nc(C3CCCN(C(=O)Cc4cccc(Cl)c4)C3)[nH]c2=O)cc1 (configuration not stated),-23.5%
Cc1cc(C)n(-c2nnc(Nc3ccc(C)c(C)c3)c3ccccc23)n1,-21.6%
CC1=Nc2cc(C(=O)NC(C)C)ccc2Sc2ccc(C)cc21,11.2µM*
COc1ccccc1NC(=O)c1sc2nc3c(cc2c1N)CCCCCC3,i
COCC(=O)N1CC[C@H]2COC(=O)N2c2cc(F)ccc2C1,7.4%[44.1 µM]
CN(Cc1ccc(F)cc1)Cc1ccc(OC(F)(F)F)cc1,-6.9%[44.1 µM]
Cc1ccc2nc(-c3c[nH]c4ccccc34)c(Nc3ccccc3C)n2c1,-23.6%
O=C(c1ccccc1)N1CCC(N2CCCNC2=O)CC1,8.3%[44.1 µM]
O=C(c1cc[n+]([O-])cc1)N1CCC2(CCCN(Cc3cccc(F)c3F)C2)C1 (configuration not stated),-13.8%
O=C(NCc1ccc(F)cc1)c1nc(-c2cccc(F)c2)c2cnccn12,2.51µM*
COc1ccc(C(=O)NC(C(=O)N2CCCCC2)C2CCN(C(=O)C3CC3)CC2)cc1 (configuration not stated),-18.3%
COc1ccccc1NC(=O)Cn1c(-c2ccccc2)nc(C)cc1=O,-62.9%
Cc1ccc(C(C(=O)N2CCC(Cc3noc(C)n3)CC2)N(C)C)cc1 (configuration not stated),-22.9%
Cc1cc(C(=O)N2CCC(C3CCN(S(C)(=O)=O)CC3)C2)nn1C (configuration not stated),-9.9%
CCc1ccccc1Nc1nn2c(=O)c3ccc(C(=O)NC4CCCCC4)cc3nc2s1,-19.6%
CCN(CC)C(=O)C1=C(C)Nc2nc3ccccc3n2C1c1cccc(Cl)c1 (configuration not stated),11.2µM*
O=C(c1cc(-c2cccc(C(F)(F)F)c2)c2nncn2n1)N1CCCC1,-21.3%
CC(C)C1CN(C(=O)CN2CCCCC2=O)CCCN1Cc1ccc(F)cc1 (configuration not stated),-9.6%
SMILES,Pf Dd2 growth
OC1(CN2CCN(CCc3ccccn3)CC2)CCCNC1 (configuration not stated),-3.2%
O=C(CC1=C2CCCCC2N(Cc2ccc(F)cc2)C1=O)NC1CC1 (configuration not stated),-21.6%
CC(=O)Nc1ccccc1-c1nccc2c(=O)cc(N(C)C3CCOCC3)oc12,-6.7%[44.1 µM]
N#Cc1ccccc1Cn1nnc2c(=O)[nH]c(C3CCCN(S(=O)(=O)c4ccc(F)cc4)C3)nc21 (configuration not stated),i
CCC1=NS(=O)(=O)c2cc(NC(C)=O)ccc2N1CC(C)C,-3.7%
COCCNc1cc(-c2cncc(C(=O)N3CCOCC3)n2)c2cc[nH]c2n1,-12.3%
CCOc1ccc(CCNC(=O)Cn2cccc2-c2nc(-c3ccccc3)no2)cc1OCC,3.1%
Cc1cccc(C(=O)N2CCC(N3C(=O)C4(CCCCC4)C3c3ccncc3)CC2)c1 (configuration not stated),6.31µM*
Cc1nn(-c2ccc(F)cc2)c(Oc2ccc(F)cc2F)c1CCC(=O)N1CCCC1,-7.6%
CCN(CC)C(=O)C[C@@H]1c2nc(NC(=O)c3ccc(F)cc3)sc2C[C@@H]2[C@](C)(CO)[C@H](O)CC[C@]21C,-11.7%
Cc1ccccc1-c1ccc2n(c1=O)C[C@H]1C[C@@H]2CN(C(=O)Nc2ccccc2)C1,-3.9%[44.1 µM]
Cc1ccc(NC(=O)c2c(C)oc3ncnc(N4CCCCC4)c23)cc1Cl,-5.8%
CCOc1ccc(S(=O)(=O)N2CCN(C3(CC)CCN(S(C)(=O)=O)C3)CC2)cc1 (configuration not stated),i
Cc1cc(C)c2c(=O)c3c(oc2c1)C(=O)N(Cc1ccco1)C3c1ccc(F)cc1 (configuration not stated),11.4%
Cc1ccccc1CCC1CCCN(C(=O)C2(C)CC2)C1 (configuration not stated),-22.5%
Cc1cc(Oc2nc3ccccn3c(=O)c2/C=C(\C#N)c2nc3ccccc3s2)ccc1Cl,i
COc1ccc(OC2CCN(C(C)=O)CC2)c(C(=O)NCc2cc3ccccc3[nH]2)c1,i
Cc1ccc(C2(C(=O)NC(C)c3cnc(-c4ccncc4)nc3C)CC2)cc1 (configuration not stated),-7.2%
COc1ccc(C(=O)NCCn2cccc2-c2nc(-c3ccccc3)no2)cc1,i
CCN(CC)C(=O)[C@@H]1CCC[C@@H](NC(=O)C2CCOCC2)CN(C)C(=O)C1,i
COc1ccc(CCNC(=O)c2ccc(Cn3c(=O)c4ccccc4n(Cc4ccc(C)cc4)c3=O)cc2)cc1OC,21.2%
Cc1ccc(C2=NC3(CCN(C(=O)c4ccncc4)CC3)ON2)cc1,-24.5%
O=C1NC(=NC2CCCCC2)C2(CCCN(Cc3ccccc3)C2)N1c1cc(F)cc(F)c1 (configuration not stated),7.08µM*
CCOc1ccc(N2CC(c3nc4ccccc4n3CCOc3ccccc3OC)CC2=O)cc1 (configuration not stated),12.6µM*
O=C(c1cccs1)N1CCCC(n2cc(-c3nc(-c4ccccc4)no3)nn2)C1 (configuration not stated),-2.5%
SMILES,Pf Dd2 growth
O=C1NC(=NC2CCCC2)C2(CCCN(CC3CCCCC3)C2)N1c1cc(F)cc(F)c1 (configuration not stated),4.47µM*
O=C(c1ccccn1)N1CCC(n2cc(-c3nc(-c4ccccc4)no3)nn2)CC1,i
CCCCC(=O)OC1=C(C(=O)c2ccccc2)N(CC)S(=O)(=O)c2ccccc21,1.4%
O=c1c2c(CO)c(-c3ccc(F)cc3)nn2ccn1Cc1cccc(C(F)(F)F)c1,-15.2%
CC1=C[C@@H](CC#N)[C@H](C(C)C)C[C@H]1CC(=O)NCc1ccccc1,i
O=C1CCC2(CNC(=O)C3CCOCC3)CCCC=C2N1 (configuration not stated),14.0%
Cc1ccc(CN2CCC(CNC(=O)c3cc4ccc5cccnc5c4[nH]3)CC2)cc1,3.55µM*
Cc1cc(=O)cc(C(=O)N2CCC3(CCCN(C(C)C)C3=O)C2)o1 (configuration not stated),-7.2%
COC(=O)[C@@H]1Cc2c([nH]c3ccccc23)[C@H]2C[C@@H](N3CCCCC3)C[C@@H](c3ccccc3F)N21,3.98µM*
CC(C)NC(=O)c1nc(-c2ccc(Cl)cc2Cl)c2cnccn12,3.55µM*
Cc1cccnc1C(=O)N1C[C@@H](CO)[C@H](c2ccccn2)C1,6.0%
CN1C(=O)C2(CCN(S(=O)(=O)c3ccccc3)C2)c2ccccc21 (configuration not stated),-21.1%[44.1 µM]
CCOc1ccccc1NC(=O)c1cc(S(=O)(=O)NC2CCCC2)ccc1F,i
C[C@]1(CO)[C@H]2Cc3sc(NC(=O)c4c(F)cccc4F)nc3[C@@H](CC(=O)NC3CCCC3)[C@]2(C)CC[C@H]1O,5.01µM*
